Screening data from PubChem.
G9a inh = blocks human histone lysine methyltransferase G9a | Q96KQ7 | G9a H3K9 monomethylation, AlphaScreen, 2 h | Potency, µM (highest dose often 102 µM), actives largely listed as inhibitors | hit rate 8.8% among 350,000; further: nearly all actives have a fitted effect of over 75% in size
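Using a bead-based AlphaScreen, monomethylated H3K9 product from 2 h room-temperature reactions (G9a 20 nM, peptide 500 nM, SAM 20 uM) was detected with 0.5 ug/mL rabbit anti-H3K9me1 antibody.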
L3MBTL1 inh = inhibitors of human L3MBTL1; Q9Y468; AlphaScreen L3MBTL1–H3K9me1 peptide binding; Potency, µM (titrated, usually from 57.1 µM), usual class: inhibitors; hit rate 0.66% among 230,000; AID 485360; further: nearly all actives have a fitted effect of over 60% in size
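AlphaScreen proximity signal between nickel-chelate acceptor and streptavidin donor beads (final 10 ug/mL) reports binding of 50 nM L3MBTL1 to 75 nM biotin-H3 K9me1 peptide; complex incubated with compounds 30 min at room temperature; cefsulodin titration as control.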
BAZ2B block = blocks human BAZ2B | Q9UIF8 | AlphaScreen BAZ2B-H3K14Ac peptide displacement | hit rate 4.4% among 360,000 | AID 504333 | Potency, µM (highest dose often 114 µM), usual class: inhibitors; further: nearly all actives have a fitted effect of over 60% in size
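AlphaScreen displacement: compounds (up to 110uM) incubated 30 min at room temperature with a preformed 50 nM BAZ2B/50 nM biotinylated H3K14Ac peptide complex in PBS pH 7.4 with Tween-20. Donor and acceptor beads at 10 ug/mL final added, 20 min light-protected before reading.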
HP1b binding inh = HP1-beta chromodomain-methylated histone interaction inhibition | Potency, µM (series often up to 114 µM), usual class: inhibitors | AID 540317 | hit rate 0.56% among 390,000 | AlphaScreen HP1-beta / biotin-H3K9me3 peptide binding; further: nearly all actives have a fitted effect of over 70% in size
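Compound inhibition of the preformed complex between 50 nM HP1-beta and 50 nM biotinylated H3K9me3 peptide was read by AlphaScreen. Buffer was PBS pH 7.4 with 0.01% Tween-20. Incubations ran 30 min at room temperature, with 10 ug/mL donor/acceptor beads.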
JMJD2A Tudor = inhibitors of human JMJD2A Tudor domain. hit rate 4.4% among 390,000. Potency, µM (top dose mostly 114 µM), most hits filed as inhibitors. AID 504339. O75164. AlphaScreen JMJD2A-Tudor / H3K4me3 peptide binding; further: nearly all actives have a fitted effect of over 50% in size
Target sequence (O75164 whole entry, looked up, the tested form may be a part): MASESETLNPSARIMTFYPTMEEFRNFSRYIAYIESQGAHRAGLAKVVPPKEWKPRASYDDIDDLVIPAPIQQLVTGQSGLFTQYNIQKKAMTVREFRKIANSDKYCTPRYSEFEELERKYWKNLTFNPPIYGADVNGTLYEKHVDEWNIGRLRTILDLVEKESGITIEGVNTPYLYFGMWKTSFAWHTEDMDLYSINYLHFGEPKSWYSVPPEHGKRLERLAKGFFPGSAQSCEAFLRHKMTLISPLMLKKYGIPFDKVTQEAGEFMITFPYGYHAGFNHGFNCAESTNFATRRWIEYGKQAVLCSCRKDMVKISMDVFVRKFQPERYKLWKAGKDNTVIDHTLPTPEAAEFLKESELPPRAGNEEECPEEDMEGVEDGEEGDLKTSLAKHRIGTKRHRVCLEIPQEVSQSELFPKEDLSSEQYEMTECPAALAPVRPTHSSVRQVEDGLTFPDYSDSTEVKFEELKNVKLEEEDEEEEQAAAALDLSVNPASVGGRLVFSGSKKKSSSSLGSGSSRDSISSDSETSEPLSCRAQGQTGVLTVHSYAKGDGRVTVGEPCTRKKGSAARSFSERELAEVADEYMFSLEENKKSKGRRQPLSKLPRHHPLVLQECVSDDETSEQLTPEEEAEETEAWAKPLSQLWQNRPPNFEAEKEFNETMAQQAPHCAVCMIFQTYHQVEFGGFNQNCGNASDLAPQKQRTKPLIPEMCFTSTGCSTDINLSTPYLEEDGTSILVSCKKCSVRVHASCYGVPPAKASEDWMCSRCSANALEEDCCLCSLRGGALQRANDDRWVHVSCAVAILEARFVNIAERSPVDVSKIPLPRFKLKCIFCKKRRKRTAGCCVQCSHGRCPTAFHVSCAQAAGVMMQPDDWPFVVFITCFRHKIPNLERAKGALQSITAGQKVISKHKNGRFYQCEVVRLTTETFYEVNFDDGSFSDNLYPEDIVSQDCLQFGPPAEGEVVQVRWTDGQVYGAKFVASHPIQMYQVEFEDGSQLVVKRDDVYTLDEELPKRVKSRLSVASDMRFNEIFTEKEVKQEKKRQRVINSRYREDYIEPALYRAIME
Sfp inh = Sfp phosphopantetheinyl transferase inhibition. Biochemical Sfp PPTase activity, qHTS. Potency, µM, most hits filed as inhibitors. hit rate 3.5% among 310,000;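 further: the enzyme is Sfp with the accession as filed and its product quenches rhodamine fluorescence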
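Fluorescence-quenching assay: 15 nM Sfp-PPTase preincubated 15 min at room temperature with compound, then 5 uM rhodamine-CoA and 12.5 uM BHQ-2-labelled YbbR peptide added. Fluorescence (ex 525/em 598 nm) read at start and after 30 min; difference gives rate.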
Hits are given with their value; [ ] = another dose, or the depositor's remark. A selection: hits, their analogues and other compounds. The true share with any hit is near 12%. The call rests on the fitted dose curve; in most records, active means well fitted curve in the direction sought with a large enough effect; inconclusive means small, poorly fitted or top-dose-only effect, or another doubt; inactive means no such curve, though single readings can be large; an effect the other way counts as inactive or inconclusive.

COc1ccc(C2C(C#N)=C3NC(=O)c4c(sc5c4CCCCC5)N3C3=C2C(=O)CC(C)(C)C3)cc1 (stereo unspecified) was read as G9a inh inactive, L3MBTL1 inh inactive, BAZ2B block inactive, HP1b binding inh inconclusive, JMJD2A Tudor inactive and Sfp inh 56µM.
For CN(C(=O)CSc1nnc(COc2ccccc2F)n1N)C1CCS(=O)(=O)C1 (stereo unspecified) the results were G9a inh 20µM, L3MBTL1 inh inactive, BAZ2B block inactive, HP1b binding inh inactive and JMJD2A Tudor inactive.
Cc1cc(C)c2c(-n3cccc3)c(C(=O)NNS(=O)(=O)c3ccc(Br)cc3)sc2n1 was read as G9a inh inconclusive, L3MBTL1 inh inactive, BAZ2B block inconclusive, HP1b binding inh inactive, JMJD2A Tudor 56µM and Sfp inh inactive.
For CSCC[C@H](N)C(=O)N[C@@H](CCC(=O)O)C(=O)N[C@H](C(=O)NCC(=O)N[C@@H](Cc1c[nH]c2ccccc12)C(=O)N[C@@H](Cc1ccc(O)cc1)C(=O)N[C@@H](CCCNC(=N)N)C(=O)N[C@@H](CO)C(=O)N1CCC[C@H]1C(=O)N[C@@H](Cc1ccccc1)C(=O)N[C@@H](CO)C(=O)N[C@@H](CCCNC(=N)N)C(=O)N[C@H](C(=O)N[C@H](C(=O)N[C@@H](Cc1cnc[nH]1)C(=O)N[C@@H](CC(C)C)C(=O)N[C@@H](Cc1ccc(O)cc1)C(=O)N[C@@H](CCCNC(=N)N)C(=O)N[C@@H](CC(N)=O)C(=O)NCC(=O)N[C@@H](CCCCN)C(=O)O)C(C)C)C(C)C)C(C)C the results were Sfp inh inactive.
COC(=O)c1scc(-c2ccc(C)cc2)c1S(=O)(=O)Nc1ccc(OC(F)(F)F)cc1 was read as G9a inh inactive, BAZ2B block inactive, HP1b binding inh inactive and JMJD2A Tudor inactive.
Screening CC(=O)c1cccc(NS(=O)(=O)c2ccc(N/C=C/C(=O)c3ccc(F)cc3)cc2)c1 returned G9a inh 8.91µM, L3MBTL1 inh inactive, BAZ2B block inconclusive, HP1b binding inh inactive, JMJD2A Tudor inactive and Sfp inh inactive.
For O=[N+]([O-])c1ccc(O)c(C=Nc2cccc3ncccc23)c1 the results were G9a inh inactive, BAZ2B block inactive, HP1b binding inh inactive, JMJD2A Tudor inactive and Sfp inh inactive.
CN(C)S(=O)(=O)c1ccc(/C(O)=C2/C(=O)C(=O)N(Cc3cccnc3)C2c2cccs2)cc1 (stereo unspecified) was read as G9a inh 39.8µM, L3MBTL1 inh inactive, BAZ2B block inactive, HP1b binding inh inactive, JMJD2A Tudor inactive and Sfp inh inactive.
For CN(Cc1ccco1)c1cc(-c2cccc(NS(C)(=O)=O)c2)ncn1 the results were G9a inh inactive[0.501 µM] and Sfp inh inactive.
`Fc1ccc(OCCCCCCN2CCCC2)cc1` gave G9a inh inactive, L3MBTL1 inh inactive, BAZ2B block inactive, HP1b binding inh inactive, JMJD2A Tudor inactive and Sfp inh inactive.
Screening CN(C)S(=O)(=O)c1ccc(Cl)c(NC(=O)COC(=O)/C=C/c2ccco2)c1 returned G9a inh inconclusive, L3MBTL1 inh inactive, BAZ2B block 56µM, HP1b binding inh inactive, JMJD2A Tudor inactive and Sfp inh inactive.
`Cc1ccc(NC(=O)OCc2cccs2)cc1` gave G9a inh inactive, BAZ2B block inactive and Sfp inh inactive.
`O=C(Nc1nnc(S(=O)(=O)N2CCCCC2)s1)c1ccccc1Br` gave G9a inh inactive, L3MBTL1 inh inactive, BAZ2B block inactive, HP1b binding inh inactive, JMJD2A Tudor inactive and Sfp inh inactive.
For O=C(Nc1ccc(O)c2c(=O)cc(-c3ccccc3Cl)oc12)c1cc(Cl)cc(Cl)c1 the results were HP1b binding inh inactive, JMJD2A Tudor inactive and Sfp inh 56µM.
Screening COc1cccc(C(=O)CSc2nccn2C)c1 returned G9a inh 50µM, L3MBTL1 inh inactive, BAZ2B block inactive, HP1b binding inh inactive, JMJD2A Tudor inactive and Sfp inh 56µM.
For CCC1(c2ccccc2)NC(=O)N(CC(=O)Nc2ccc(N3CCCC3)cc2C)C1=O (stereo unspecified) the results were G9a inh 1.8µM, L3MBTL1 inh inactive, BAZ2B block 45µM, HP1b binding inh inconclusive and JMJD2A Tudor 45µM.
Screening Oc1ccc2ccccc2c1C=NCc1cn2ccsc2n1 returned G9a inh 8.9µM, L3MBTL1 inh inactive, BAZ2B block inactive, HP1b binding inh inactive, JMJD2A Tudor inconclusive and Sfp inh inactive.
Screening Cc1ccc(C(=O)Oc2oc(-c3ccco3)nc2C=Nc2ccc(Cl)cc2)cc1 returned G9a inh 50.1µM, L3MBTL1 inh inactive, BAZ2B block inactive, HP1b binding inh inactive, JMJD2A Tudor inactive and Sfp inh inconclusive.
Cc1ccccc1C(=O)OCc1cc(=O)n2c(C)csc2n1 was read as G9a inh inactive, BAZ2B block inactive, HP1b binding inh inactive and JMJD2A Tudor inactive.
For NC(=O)C1CCN(C2=C(NS(=O)(=O)c3ccccc3)C(=O)c3ccccc3C2=O)CC1 the results were L3MBTL1 inh inconclusive, BAZ2B block 40µM, HP1b binding inh inconclusive, JMJD2A Tudor inconclusive and Sfp inh inactive.
Screening Cc1[nH]c2ccc(C(=O)OC(C)C(=O)NC3CCCCC3C)cc2c1C (stereo unspecified) returned G9a inh inactive[12.7 µM], L3MBTL1 inh inactive, BAZ2B block inactive, HP1b binding inh inactive and JMJD2A Tudor inactive.
`CC/C(=C\C(=O)c1cccnc1)Nc1ccc(C)c(C)c1` gave G9a inh 40µM, L3MBTL1 inh inactive, BAZ2B block inactive, HP1b binding inh inconclusive, JMJD2A Tudor 50µM and Sfp inh inactive.
`O=C(/C=C/c1ccc(Br)cc1)NC(=S)NNC(=O)c1ccco1` gave G9a inh inconclusive, L3MBTL1 inh inactive, BAZ2B block inactive, HP1b binding inh inactive, JMJD2A Tudor inactive and Sfp inh inactive.
COc1ccccc1-n1cnc2cc(NCc3ccco3)ccc21 was read as G9a inh 35µM, L3MBTL1 inh inactive, BAZ2B block inactive, HP1b binding inh inactive, JMJD2A Tudor inconclusive and Sfp inh inactive.
Screening Cc1sc2nc(C3CC3)nc(N3CCN(C(=O)c4ccc(Cl)cc4)CC3)c2c1C returned G9a inh 45µM, BAZ2B block inconclusive, HP1b binding inh inactive, JMJD2A Tudor 45µM and Sfp inh inactive.
COc1cc2nc(/C=C/c3ccc(N(C)C)cc3)sc2cc1SC was read as G9a inh inconclusive, L3MBTL1 inh inconclusive, BAZ2B block 22µM, HP1b binding inh inconclusive, JMJD2A Tudor 25µM and Sfp inh inconclusive.
CCOC(=O)c1c(-c2ccc(C)o2)csc1NC(=S)NC(=O)N(C)C was read as G9a inh inconclusive, L3MBTL1 inh inactive, BAZ2B block 45µM, HP1b binding inh inconclusive, JMJD2A Tudor inconclusive and Sfp inh 56µM.
Screening COc1ccccc1C(=O)NCC(=O)N/N=C/c1ccc([N+](=O)[O-])cc1 returned G9a inh inactive, BAZ2B block inactive, HP1b binding inh inactive, JMJD2A Tudor inactive and Sfp inh inactive.
O=C(c1ccco1)N1CCC[C@@]2(CCN(c3ccncc3)C2)C1 was read as G9a inh inactive[12.7 µM] and Sfp inh inactive.
`Cc1ccc2c(CNCc3ccc(C)o3)c(C(=O)O)n(Cc3ccc(F)cc3)c2c1` gave G9a inh inconclusive, BAZ2B block 50µM, HP1b binding inh inactive and JMJD2A Tudor inconclusive.
For COc1ccccc1-c1oc2ccccc2c1C#CC1(O)CCCCC1 the results were L3MBTL1 inh inactive, HP1b binding inh inactive and JMJD2A Tudor inactive.
CCCC(NC(=O)C(C)Sc1nnnn1C1CC1)c1ccccc1 (stereo unspecified) was read as G9a inh inactive[12.7 µM], L3MBTL1 inh inactive, BAZ2B block inactive, HP1b binding inh inactive and JMJD2A Tudor inactive.
`Cc1ccccc1CN1CCNC(=O)C1CC(=O)O` (stereo unspecified) gave G9a inh 14µM, L3MBTL1 inh inactive, BAZ2B block inactive, HP1b binding inh inactive, JMJD2A Tudor inactive and Sfp inh inactive.
